Reference: PubChem BioAssay (NCI)
This is part of a sample that, as a whole, favours compounds with a hit. Of some 79,000 tested, about 15% had one in any assay. Unmarked numbers belong to inactive results. Calls of active or inactive are those of the source. No stated cut-off is given here; in the data, active means growth inhibition above about 70%; inactive means the rest. Where a SMILES comes first, the peptide text is derived from it. [ ]: non-standard residue; d: D form. The star is where a group is joined. mTyr = N[CH](Cc1cccc(O)c1)C(=O)O; Cbz = O=C(OCc1ccccc1)*; OBn = c1ccc(CO*)cc1

Experiment: NCI Yeast Anticancer Drug Screen. Data for the mec2-1 strain (AID 157)
Settings: S. cerevisiae mec2-1 strain, at 50.0 µM (retest, dose inferred, filed as 5.0), hits give high values
Outline: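 Vehicle-treated cultures served as reference for growth inhibition of compound-exposed mec2-1 yeast.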

| SMILES | growth inhibition |
| --- | --- |
| CC(/C=N/NS(=O)(=O)c1ccc(C)cc1)=C(c1ccccc1)c1ccccc1 | 96% (active) |
| CCOC(=O)Cc1cc(=O)oc2c(CN3CCN(c4ccc(C)cc4)CC3)c(O)ccc12 | 77% (active) |
| Clc1ccc(/C=N\Nc2c3ccccc3nc3ccccc23)cc1Cl | 21% |
| CNC(=O)c1cc(NC(=O)c2ccc(C(=O)Nc3cc(C(=O)NC)cc(C4=NCCN4)c3)cc2)cc(C2=NCCN2)c1 | 1% |
| O=P1(O)c2ccccc2CS(=O)(=O)Cc2ccccc21 | 24% |
| CC1=C(C(=O)NCc2ccccc2)C(c2ccccc2[N+](=O)[O-])C(C(=O)NCc2ccccc2)=C(C)N1 | 9% |
| Oc1ccc(C2CCCCC2)cc1 | 51% |
| CCN(CC)CCOc1cccc2c1C(=O)c1c(O)cccc1C2=O | 70% (active) |
| CCN(CC)C1Oc2cc3c(cc2C(c2ccc(OC)cc2)C1C)OCO3 (stereo not given) | 96% (active) |
| COc1ccc(C2C3CCCC(C(c4ccc(OC)cc4)N2C)C32NC(=O)NC2=O)cc1 (stereo not given) | 98% (active) |
| Clc1ccc(SSc2ccc(Cl)cn2)nc1 | 96% (active) |
| CN=c1sc2c(n1C)C(=O)c1ccccc1C2=O | 40% |
| O=C(Nc1cccc(Cl)c1)OCCOC(=O)Nc1cccc(Cl)c1 | 99% (active) |
| O=[N+]([O-])c1ccc2c(c1)Cc1cc(Cl)ccc1-2 | 5% |
| Cc1c(-c2ccccc2)ccnc1/C=N/NC(=S)NCCc1ccccc1 | 85% (active) |
| O=C(O)CCC(=O)NCCNC(=O)CC(=O)O | -51% |
| Cc1cc2c(cc1S(=O)(=O)O)C1C(C3C2C2(Cl)C(Cl)=C(Cl)C3(Cl)C2(Cl)Cl)C2(Cl)C(Cl)=C(Cl)C1(Cl)C2(Cl)Cl (stereo not given) | 72% (active) |
| O=C1/C(=C/c2ccccc2)CNC/C1=C\c1ccccc1 | 97% (active) |
| Cc1ccc2c(c1)-c1cc(C)ccc1C2(O)c1ccccc1 | 66% |
| CCCc1cc2c(cc1COc1ccccc1C(=O)O)OCO2 | 52% |

| SMILES | growth inhibition |
| --- | --- |
| O=C1OC(c2ccc3c(c2)OCO3)Sc2ccccc21 (stereo not given) | -9% |
| Cc1cc(NC(=S)SCc2ccc(Cl)cc2)ccc1F | 70% (active) |
| NC(=O)CC1CCC(c2ccccc2)CC1 (stereo not given) | -23% |
| [O-]c1c2cc(-[n+]3c(-c4ccccc4)cc(-c4ccccc4)cc3-c3ccccc3)cc1CO[C@@H](c1ccccc1)[C@H](c1ccccc1)OCc1cccc(n1)CO[C@@H](c1ccccc1)[C@H](c1ccccc1)OC2 | 98% (active) |
| OCCN(CCO)c1cc(/C=C/c2ccnc3ccccc23)nc2ccccc12 | 23% |
| COC(=O)C(Cc1cccc(O)c1)NC(=O)C(CC(=O)OCc1ccccc1)NC(=O)OCc1ccccc1 (stereo not given) (Cbz-Asp(OBn)-[mTyr]-OMe; configuration not given here) | 21% |
| COc1cc[c]([Sn]([c]2ccc(OC)cc2)([c]2ccc(OC)cc2)[c]2ccc(OC)cc2)cc1 | 6% |
| COC(=O)CCCCCOS(=O)(=O)c1ccc(C)cc1 | -5% |
| O=S(=O)(C#Cc1ccccc1)c1ccccc1 | 99% (active) |
| N#CC1(C#N)C(C#N)(C#N)C12CCCCCC2 | 98% (active) |
| CCOC(=O)/C(C)=N/Nc1cc(Cl)ccc1O | 32% |
| N/C(CC(=O)NOC(=O)c1ccccc1)=N/OC(=O)c1ccccc1 | 99% (active) |
| C/C(=N\NC(=S)N1CCC(C)CC1)c1ncccn1 | 99% (active) |
| Cc1ccc(S(=O)(=O)OCC(/C=N/NC(N)=O)OCOC(C)/C=N/NC(N)=O)cc1 (stereo not given) | -5% |
| CN1COc2c(Cl)cc(Cl)cc2C1 | 45% |
| c1ccc2cc3c(cc2c1)Nc1c2ccccc2nc2cccc-3c12 | 57% |
| CCCCN(CCCC)S(=O)(=O)c1ccccc1 | 3% |
| Cc1cccc(N2C(c3ccccc3)c3ccc(C)cc3NS2=O)c1 (stereo not given) | -2% |
| CN(C)c1ccc(/C=N/c2nc(-c3ccccc3)cs2)cc1 | 96% (active) |
| O=C1c2ccccc2-c2nc3ncccc3cc21 | 83% (active) |

Same assay, conditions: S. cerevisiae mec2-1 strain, at 50.0 µM, hits give high values

| SMILES | growth inhibition |
| --- | --- |
| CC(/C=N/NS(=O)(=O)c1ccc(C)cc1)=C(c1ccccc1)c1ccccc1 | 55.5% |
| CCOC(=O)Cc1cc(=O)oc2c(CN3CCN(c4ccc(C)cc4)CC3)c(O)ccc12 | 51.7% |
| Clc1ccc(/C=N\Nc2c3ccccc3nc3ccccc23)cc1Cl | 14.6% |
| CNC(=O)c1cc(NC(=O)c2ccc(C(=O)Nc3cc(C(=O)NC)cc(C4=NCCN4)c3)cc2)cc(C2=NCCN2)c1 | 99.6% (active) |
| O=P1(O)c2ccccc2CS(=O)(=O)Cc2ccccc21 | -11.1% |
| CC1=C(C(=O)NCc2ccccc2)C(c2ccccc2[N+](=O)[O-])C(C(=O)NCc2ccccc2)=C(C)N1 | 84.2% (active) |
| Oc1ccc(C2CCCCC2)cc1 | 79.5% (active) |
| CCN(CC)CCOc1cccc2c1C(=O)c1c(O)cccc1C2=O | 39.3% |
| CCN(CC)C1Oc2cc3c(cc2C(c2ccc(OC)cc2)C1C)OCO3 (stereo not given) | 77.5% (active) |
| COc1ccc(C2C3CCCC(C(c4ccc(OC)cc4)N2C)C32NC(=O)NC2=O)cc1 (stereo not given) | 98% (active) |
| Clc1ccc(SSc2ccc(Cl)cn2)nc1 | 96.3% (active) |
| CN=c1sc2c(n1C)C(=O)c1ccccc1C2=O | 75.7% (active) |
| O=C(Nc1cccc(Cl)c1)OCCOC(=O)Nc1cccc(Cl)c1 | 99.2% (active) |
| O=[N+]([O-])c1ccc2c(c1)Cc1cc(Cl)ccc1-2 | -13.9% |
| Cc1c(-c2ccccc2)ccnc1/C=N/NC(=S)NCCc1ccccc1 | 76.3% (active) |
| O=C(O)CCC(=O)NCCNC(=O)CC(=O)O | -14.8% |
| Cc1cc2c(cc1S(=O)(=O)O)C1C(C3C2C2(Cl)C(Cl)=C(Cl)C3(Cl)C2(Cl)Cl)C2(Cl)C(Cl)=C(Cl)C1(Cl)C2(Cl)Cl (stereo not given) | 74.4% (active) |
| O=C1/C(=C/c2ccccc2)CNC/C1=C\c1ccccc1 | 99.3% (active) |
| Cc1ccc2c(c1)-c1cc(C)ccc1C2(O)c1ccccc1 | 97.9% (active) |
| CCCc1cc2c(cc1COc1ccccc1C(=O)O)OCO2 | 59.8% |

| SMILES | growth inhibition |
| --- | --- |
| O=C1OC(c2ccc3c(c2)OCO3)Sc2ccccc21 (stereo not given) | 9.85% |
| Cc1cc(NC(=S)SCc2ccc(Cl)cc2)ccc1F | 96% (active) |
| NC(=O)CC1CCC(c2ccccc2)CC1 (stereo not given) | 6.95% |
| [O-]c1c2cc(-[n+]3c(-c4ccccc4)cc(-c4ccccc4)cc3-c3ccccc3)cc1CO[C@@H](c1ccccc1)[C@H](c1ccccc1)OCc1cccc(n1)CO[C@@H](c1ccccc1)[C@H](c1ccccc1)OC2 | 90.8% (active) |
| OCCN(CCO)c1cc(/C=C/c2ccnc3ccccc23)nc2ccccc12 | 28.6% |
| COC(=O)C(Cc1cccc(O)c1)NC(=O)C(CC(=O)OCc1ccccc1)NC(=O)OCc1ccccc1 (stereo not given) (Cbz-Asp(OBn)-[mTyr]-OMe; configuration not given here) | 74.8% (active) |
| COc1cc[c]([Sn]([c]2ccc(OC)cc2)([c]2ccc(OC)cc2)[c]2ccc(OC)cc2)cc1 | 85.3% (active) |
| COC(=O)CCCCCOS(=O)(=O)c1ccc(C)cc1 | 16.2% |
| O=S(=O)(C#Cc1ccccc1)c1ccccc1 | 99.5% (active) |
| N#CC1(C#N)C(C#N)(C#N)C12CCCCCC2 | 99.3% (active) |
| CCOC(=O)/C(C)=N/Nc1cc(Cl)ccc1O | 94% (active) |
| N/C(CC(=O)NOC(=O)c1ccccc1)=N/OC(=O)c1ccccc1 | 99.5% (active) |
| C/C(=N\NC(=S)N1CCC(C)CC1)c1ncccn1 | 99.2% (active) |
| Cc1ccc(S(=O)(=O)OCC(/C=N/NC(N)=O)OCOC(C)/C=N/NC(N)=O)cc1 (stereo not given) | 99.2% (active) |
| CN1COc2c(Cl)cc(Cl)cc2C1 | 57.2% |
| c1ccc2cc3c(cc2c1)Nc1c2ccccc2nc2cccc-3c12 | 70.5% (active) |
| CCCCN(CCCC)S(=O)(=O)c1ccccc1 | 32.4% |
| Cc1cccc(N2C(c3ccccc3)c3ccc(C)cc3NS2=O)c1 (stereo not given) | 98.8% (active) |
| CN(C)c1ccc(/C=N/c2nc(-c3ccccc3)cs2)cc1 | 98.4% (active) |
| O=C1c2ccccc2-c2nc3ncccc3cc21 | 56.1% |
